Consider 40 compounds from PubChem BioAssay (Tox21).

Results filed as inconclusive are left out. Where a call stands in place of a potency, no number is given. Calls of active or inactive are those of the source. Calls come from the whole dose curve; as a rule, active = well fitted inhibition curve with a large enough effect in the repeat runs; inconclusive = weak or mixed curves; inactive = flat fitted curve, though single readings scatter.
Potency is the fitted concentration of half-maximal effect.

The target of this experiment is Voltage-gated inwardly rectifying potassium channel KCNH2 (Homo sapiens) (UniProt Q12809). The experiment can be described thus: Human Ether-a-go-go-Related Gene (hERG) channel small molecule antagonists: fluorescence cell-based qHTS assay (AID 1671200). Note: nearly all actives have a fitted effect of over 50% in size. The following applies: hERG-U2OS cells, FluxOR thallium flux fluorescence; series mostly up to 76.8 µM. From the text: National Center for Advancing Translational Sciences [NCATS]
Voltage-gated inwardly rectifying potassium channel KCNH2 (Homo sapiens), sequence (Q12809 whole entry, looked up): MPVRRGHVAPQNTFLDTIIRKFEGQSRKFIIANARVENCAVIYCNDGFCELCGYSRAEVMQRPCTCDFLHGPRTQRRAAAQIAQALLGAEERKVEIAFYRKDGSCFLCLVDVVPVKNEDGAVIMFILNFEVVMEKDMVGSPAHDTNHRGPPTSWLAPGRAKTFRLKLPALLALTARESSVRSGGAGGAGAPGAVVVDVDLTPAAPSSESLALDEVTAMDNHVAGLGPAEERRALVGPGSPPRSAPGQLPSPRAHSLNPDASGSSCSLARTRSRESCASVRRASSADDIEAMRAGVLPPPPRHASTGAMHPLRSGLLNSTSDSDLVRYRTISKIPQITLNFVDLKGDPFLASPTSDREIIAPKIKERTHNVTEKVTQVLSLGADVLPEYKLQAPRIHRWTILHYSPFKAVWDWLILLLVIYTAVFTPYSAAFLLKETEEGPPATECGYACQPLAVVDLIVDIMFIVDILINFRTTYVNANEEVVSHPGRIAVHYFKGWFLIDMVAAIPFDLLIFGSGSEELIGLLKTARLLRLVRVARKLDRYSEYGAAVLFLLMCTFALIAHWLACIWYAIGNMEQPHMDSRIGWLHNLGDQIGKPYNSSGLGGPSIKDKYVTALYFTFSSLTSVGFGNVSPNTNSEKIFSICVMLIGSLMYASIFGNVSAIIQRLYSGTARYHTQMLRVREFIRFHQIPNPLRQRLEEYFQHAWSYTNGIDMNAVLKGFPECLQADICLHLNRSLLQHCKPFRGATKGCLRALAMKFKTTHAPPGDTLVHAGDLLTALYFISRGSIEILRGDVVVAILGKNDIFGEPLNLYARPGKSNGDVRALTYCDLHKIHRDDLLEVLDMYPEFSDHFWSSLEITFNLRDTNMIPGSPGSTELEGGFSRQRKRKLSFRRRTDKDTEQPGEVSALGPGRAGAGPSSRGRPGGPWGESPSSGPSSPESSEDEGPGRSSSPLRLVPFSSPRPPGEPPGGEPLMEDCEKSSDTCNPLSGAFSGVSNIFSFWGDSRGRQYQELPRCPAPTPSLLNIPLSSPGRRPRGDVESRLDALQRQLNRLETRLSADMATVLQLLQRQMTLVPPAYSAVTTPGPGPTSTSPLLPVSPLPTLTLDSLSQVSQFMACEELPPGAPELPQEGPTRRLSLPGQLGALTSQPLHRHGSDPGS
U.S. Environmental Protection Agency [EPA]
National Institutes of Environmental Health Sciences [NIEHS]
National Toxicology Program [NTP]
U.S. Food and Drug Administration [FDA]
Mutations in the hERG channel cause Long QT (LQT) syndrome. LQT syndrome is a cardiac disorder which can cause ventricle arrhythmia and sudden death. Additionally, compounds which block the hERG channel can cause acquired LQT syndrome. Several FDA approved drugs have been removed from the market due to their hERG blocking activity. A cell-based hERG channel inhibition assay can be used to screen chemical compounds that inhibit hERG channel. This assay measures hERG channel activity using thallium ions as surrogate ions to measure potassium into the cells.
Tox21 Assay Protocol Summary:
hERG-U2OS cells were resuspended in culture medium and dispensed into 1536-well, black wall/clear-bottom plates at 1000cells/well/3uL using a Multidrop Combi dispenser (Thermo Fisher, Waltham, MA). After plates were incubated at 37 C overnight, 3 uL of Loading Buffer provided by FluxOR II Potassium Ion Channel Assay kit (Thermo, Carlsbad, CA) was added to each well. The assay plates were then incubated at room temperature in the dark for 1h. […] After the assay plates were incubated at room temperature for 10 min, 1 uL of Stimulus Buffer provided by FluxOR II Potassium Ion Channel Assay kit was added into each well and fluorescence intensity (480nm excitation/540nm emission) was continuously measured for 2 min at 1 second intervals using a Functional Drug Screening System (FDSS) 7000EX kinetic plate reader (Hamamatsu, Japan).
On the technique in general: hERG is a cardiac potassium channel; its block is linked to QT prolongation.
Consider `O=C(Nc1ccc(S(=O)(=O)N2CCOCC2)cc1)c1cc(Cl)ccc1NS(=O)(=O)c1ccc(Cl)s1`, for which the Potency result was “inactive”. Regarding `O=C(Nc1ccccc1)c1ccccc1O`, the Potency entry is “inactive”.

Consider `C[N+](C)(C)CCOC(=O)CCC(=O)OCC[N+](C)(C)C`, for which the Potency entry is “inactive”. For `CC(CC=O)c1ccccc1` (stereo not given), the Potency entry was “inactive”. Consider `CCCCCCCCCCCCCCCCOS(=O)(=O)O`, for which the Potency entry is “inactive”. In the case of `CN1CCC(N(Cc2cccs2)c2ccccc2)CC1`, the Potency is 2.68 µM (active). As for `CN(C)c1ccc(CCO)cc1`, the entry is “inactive”. Regarding `CCCCCCCC/C=C\CCCCCCCC(=O)OCC`, the Potency entry was “inactive”.

As for `CC1=CC[C@H](C(C)C)C=C1`, the Potency result was “inactive”. Under `CC/C=C\CCOC(=O)CC` stands “inactive”. Under `CCCCCCOC(=O)NC(=N)c1ccc(NCc2nc3cc(C(=O)N(CCC(=O)OCC)c4ccccn4)ccc3n2C)cc1` stands 0.601 µM (active). As for `CC[N+](C)(CC)CCOC(=O)C(O)(c1ccccc1)C1CCCCC1` (stereo not given), the entry is “inactive”. As to `COc1cc(Cl)c(OC)cc1N`, the Potency entry was “inactive”. `CN1CCN(C(c2ccccc2)c2ccccc2)CC1`: the Potency entry was “inactive”. For `CO[C@@H]1[C@H](OC(=O)/C=C/C=C/C=C/C=C/C(=O)O)CC[C@]2(CO2)[C@H]1[C@@]1(C)O[C@@H]1CC=C(C)C`, the Potency entry was “inactive”.

As for `C[N+]1(CC2COC(c3ccccc3)(C3CCCCC3)O2)CCCCC1` (stereo not given), the Potency was 15.1 µM (active). Take `ClCCOCCOCCCl`: the Potency result was “inactive”. Take `C[C@H](CCC(=O)O)[C@H]1CC[C@H]2[C@@H]3CC[C@@H]4C[C@H](O)CC[C@]4(C)[C@H]3C[C@H](O)[C@]12C`: the Potency result was “inactive”. As for `CC(C)(C)Cl`, the Potency result was “inactive”. Consider `Cc1ccc(C(=O)Oc2ccc(C(O)CNC(C)(C)C)cc2OC(=O)c2ccc(C)cc2)cc1` (stereo not given), for which the Potency was 6.74 µM (active). As for `C/C=C(/C(=C/C)c1ccc(OC(C)=O)cc1)c1ccc(OC(C)=O)cc1`, the Potency entry was “inactive”. As to `N=c1ccn2c(n1)O[C@H]1[C@H](O)[C@@H](CO)O[C@H]12`, the Potency entry is “inactive”.

With `O=C(O)C(S)C(S)C(=O)O` (stereo not given), the Potency result is “inactive”. As for `O=C(O)c1ccccc1Cl`, the Potency entry is “inactive”. As for `CC(C)(CO)[N+](=O)[O-]`, the Potency entry is “inactive”. For the compound `Nc1cccc([N+](=O)[O-])c1`, the Potency entry was “inactive”.

As to `CCN(CC)CCOC(=O)C(Cc1cccc2ccccc12)CC1CCCO1` (stereo not given), the Potency is 9.52 µM (active).

Turning to `CCCCCCCCCCCCCCOS(=O)(=O)O`, the Potency entry is “inactive”. In the case of `COc1cccc(N(C)C(=S)Oc2ccc3c(c2)CCCC3)n1`, the Potency result is “inactive”. Under `O=C1OC(=O)C2C3C=CC(C3)C12` (stereo not given) stands “inactive”. Take `CCOC(=O)NCCOc1ccc(Oc2ccccc2)cc1`: the Potency is 43.6 µM (active).

With `CCCCCCCCCOS(=O)(=O)O`, the Potency result was “inactive”. As to `CCCCC`, the Potency result is “inactive”.

Regarding `CCCCNc1ccc(C(=O)OCCOCCOCCOCCOCCOCCOCCOCCOCCOC)cc1`, the Potency result was “inactive”. Take `COCCCN1CCC(NC(=O)c2cc(Cl)c(N)c3c2OCC3)CC1`: the Potency result is “inactive”. For the compound `O=C(CS)Nc1ccccc1`, the Potency result was “inactive”. Under `O[C@@H](COc1cccc2ncccc12)CN1CCN(C2c3ccccc3[C@@H]3[C@H](c4ccccc42)C3(F)F)CC1` (stereo not given in full) stands 10.7 µM (active). For `CC(C)CC(=O)C1C(=O)c2ccccc2C1=O`, the Potency result is “inactive”.

For the compound `O=C(OCCCCCCOC(=O)c1ccccc1)c1ccccc1`, the Potency result is “inactive”.

In the case of `O=[N+]([O-])c1ccc(NCCO)c(OCCO)c1`, the Potency result was “inactive”.
